Screens (PubChem BioAssay)
PKM2 act: qHTS Assay for Activators of Human Muscle isoform 2 Pyruvate Kinase; actives 0.34% (n = 260,000); Potency, µM (doses to about 57.5 µM), for the others: at the highest dose activation, most hits filed as activators; Pyruvate kinase PKM (Homo sapiens), P14618; purified PKM2, Kinase-Glo ATP luminescence, activation; response scale: 0% is enzyme alone, no compound; also: potency is read from the fitted curve at half-maximal effect; % is scaled to controls: 0 for no effect and ±100 for the full control effect; nearly all actives have a fitted effect of over 55% in size
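Purified hPK-M2 (>95%) run at intermediate activity with 0.1 mM ADP and 0.5 mM PEP in 50 mM imidazole pH 7.2, KCl, MgCl2; 1 h room temperature. ATP formed read by Kinase-Glo luminescence; normalized to uninhibited and no-enzyme controls.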
RGS12 GoLoco inh: qHTS Assay for Inhibitors of RGS12 GoLoco Motif Activity (Red Fluorophore). Guanine nucleotide-binding protein G(i) subunit alpha-1 (Homo sapiens), P63096. Gai1:RGS12 GoLoco peptide FP, rhodamine, 10 min. actives 0.44% (n = 230,000). Potency, µM (highest dose often 61.6 µM), inactives show at the highest dose activity, negative = inhibition, usual class: inhibitors; active = well fitted inhibition curve with a large enough effect, not every such curve was filed as active; inactive = no such curve, though single readings can be large or run the other way; also: potency is read from the fitted curve at half-maximal effect; % is scaled to controls: 0 for no effect and ±100 for the full control effect; nearly all actives have a fitted effect of over 30% in size
KAT2A inh: qHTS Assay for Inhibitors of GCN5L2. actives 0.21% (n = 390,000). Potency, µM (top dose mostly 58.9 µM), without a hit: at the highest dose activity change, negative = inhibition, most hits filed as inhibitors. GCN5L2 HAT assay, ThioGlo1 CoA-SH fluorescence. Histone acetyltransferase KAT2A (Homo sapiens), Q92830; also: potency is read from the fitted curve at half-maximal effect; % is scaled to controls: 0 for no effect and ±100 for the full control effect
Target sequence (Q92830 whole entry, looked up): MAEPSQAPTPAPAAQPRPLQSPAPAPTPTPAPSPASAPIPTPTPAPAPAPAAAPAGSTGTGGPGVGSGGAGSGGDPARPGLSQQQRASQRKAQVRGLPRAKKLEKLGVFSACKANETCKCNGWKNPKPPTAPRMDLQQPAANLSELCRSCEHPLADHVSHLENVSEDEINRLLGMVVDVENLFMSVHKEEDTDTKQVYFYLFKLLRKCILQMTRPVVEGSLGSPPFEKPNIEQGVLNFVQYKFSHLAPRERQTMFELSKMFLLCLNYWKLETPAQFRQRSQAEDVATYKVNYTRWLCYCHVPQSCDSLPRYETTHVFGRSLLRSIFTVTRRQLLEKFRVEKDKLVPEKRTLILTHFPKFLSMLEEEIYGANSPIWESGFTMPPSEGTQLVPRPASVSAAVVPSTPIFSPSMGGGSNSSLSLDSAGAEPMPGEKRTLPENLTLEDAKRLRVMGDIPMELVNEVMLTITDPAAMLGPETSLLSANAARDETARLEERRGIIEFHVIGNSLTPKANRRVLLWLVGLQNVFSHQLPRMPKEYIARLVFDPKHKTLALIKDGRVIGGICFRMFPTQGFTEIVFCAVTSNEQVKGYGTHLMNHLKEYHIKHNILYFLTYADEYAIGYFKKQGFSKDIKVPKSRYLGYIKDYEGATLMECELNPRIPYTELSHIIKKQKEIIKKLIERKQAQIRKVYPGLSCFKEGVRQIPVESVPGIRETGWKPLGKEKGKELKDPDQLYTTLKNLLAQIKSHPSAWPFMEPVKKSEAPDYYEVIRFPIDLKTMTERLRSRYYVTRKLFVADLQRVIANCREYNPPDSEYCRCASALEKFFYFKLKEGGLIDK
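Compounds, pin-transferred from DMSO stocks, meet 20nM GCN5L2 for 15 min before the reaction begins with H3(1-25) peptide (75uM) and acetyl-CoA (70uM). Thiol-reactive ThioGlo1 reports CoA release over 20 min at room temperature.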
IL2 activator: qHTS of IL-2 Activators. IL-2 activation reporter assay, cell-based qHTS; stimulated with anti-CD3/CD4/CD28 beads; in transgenic mouse T cells. activation, % (series mostly up to about 46 µM). actives 0.065% (n = 360,000). AID 652025, 2013; in the data active = activation above about 50%; inconclusive = mostly about 30% to 49%; also: 0% is about no effect
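Unstimulated transgenic mouse T cells preincubated 60 min with compound, then stimulated with anti-CD3/anti-CD4-coated beads plus anti-CD28 for 18 h at 37 degrees C. IL-2 response read as EGFP and DsRed fluorescence by plate cytometry.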
Vif-APOBEC3F blk: qHTS for Inhibitors of Vif-A3F Interactions: qHTS; Potency, µM (doses to about 46.1 µM), for inactives: top-dose activity, negative = active; AID 602313, 2012; actives 0.2% (n = 390,000); HeLa A3F-eYFP + Vif (tagged APOBEC3F with the HIV-1 protein that degrades it), YFP fluorescence increase; also: potency is read from the fitted curve at half-maximal effect; % of control where 0% means no effect; nearly all actives have a fitted effect of over 65% in size
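HeLa cells stably expressing Vif plus C-terminally eYFP-tagged A3F were seeded, incubated overnight at 37 deg C, dosed with compound, incubated overnight again at 37 deg C. Yellow fluorescence (Ex 488/Em 500-530) reported blocked Vif-mediated A3F-eYFP degradation.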
Vif-A3G inh: qHTS for Inhibitors of Vif-A3G Interactions: qHTS | Potency, µM (series often up to 46.1 µM), for inactives: at the top dose activity, negative = active, usual class: inhibitors | DNA dC->dU-editing enzyme APOBEC-3G (Homo sapiens), Q9HC16 | AID 602310, 2012 | HeLa A3G-eYFP + Vif (tagged APOBEC3G with the HIV-1 protein that degrades it), YFP fluorescence, overnight | actives 0.076% (n = 410,000); also: potency is read from the fitted curve at half-maximal effect; % is scaled to controls: 0 for no effect and ±100 for the full control effect; nearly all actives have a fitted effect of over 60% in size
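Read-out is eYFP fluorescence (Ex 488/Em 500-530) from Vif-expressing HeLa A3G-eYFP cells; more signal means A3G escaped Vif-mediated degradation. Cells plated overnight, compound pinned in, incubated overnight at 37 deg C.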
HeLa tox: Secondary assay for Activators of Human Pyruvate Kinase M2 isoform - Cell Titer Glo cytotoxicity assay; activity change, negative = cytotoxicity, % at 57.5 µM; 230 tested, under 10 active; HeLa viability, CellTiter-Glo ATP luminescence, 24 h; shares compounds with PKM2 act; also: % of control where 0% means no effect
An asterisk follows results filed as active; ? = inconclusive; / = no result given; [ ] = dose if it differs, or a comment. This is a sample that favours compounds with a hit; in the whole collection about 0.77% have one here. Unless noted, calls follow the shape of the dose curve; as a rule, active = well fitted curve in the direction sought with a large enough effect; inconclusive = small, poorly fitted or top-dose-only effect, or another doubt; inactive = no such curve, though single readings can be large; an effect the other way counts as inactive or inconclusive.

SMILES	PKM2 act	RGS12 GoLoco inh	KAT2A inh	IL2 activator	Vif-APOBEC3F blk	Vif-A3G inh	HeLa tox
Cc1cc(Cl)ccc1C(O)c1ncc(-c2ccccc2C(F)(F)F)[nH]1 (centres undefined)	/	/	/	-0.7	/	-1.3%	/
O=c1c(Cc2ccc(Cl)cc2)c(O)ccn1Cc1ccncc1	8.91µM*	9.6%	0.8%	0.8	0.9%	3.3%	-2.7
Cc1c(Cl)cccc1-n1ncc(C(=O)N2CCC(C)CC2)c1C1CCN(C(=O)OC(C)(C)C)CC1	/	/	-0.9%	/	1.5%	-1.4%	/
COc1ccc(S(=O)(=O)N2CCN(S(=O)(=O)c3c(F)cccc3F)CC2)cc1	/	/	2.1%	/	/	/	3.8
Cc1cc2c(s1)c1cnn(Cc3ccc(F)c(F)c3F)c(=O)c1n2C	/	/	/	/	/	/	-18.1
C[C@@H]1CN(S(=O)(=O)c2ccc3c(c2)OCCO3)CCN1S(=O)(=O)c1c(F)cccc1F	/	/	-16.0%	0.1	3.9%	-27.1%	-2.0
O=C(CN1CCCN(Cc2ccccc2F)S1(=O)=O)Nc1ccc(F)c(Cl)c1	/	/	-13.1%	/	13.7%	2.9%	/
CCc1nc2c(OCc3cccc(Cl)c3)cccn2c1N(C)C(=O)C(C)C	/	/	/	-0.5	/	-1.7%	/
Cc1ccc(S(=O)(=O)N2CCC(C(=O)OC(C)C(=O)NCc3ccccc3)CC2)cc1C (centres undefined)	18.5%	/	-17.1%	-0.1	6.0%	-4.0%	/
O=C(CSc1ccccc1)N1CCN(S(=O)(=O)c2ccccc2F)CC1	3.16µM*	/	-18.8%	0.2	14.6%	0.3%	0.1
Cc1cc2c(s1)c1c(n2C)C(=O)N(Cc2ccccc2F)C1	/	/	-7.8%	/	/	/	12.7[23.3 µM]
O=C(c1ccc(N2C(=O)C3CCCCC3C2=O)cc1)N1CCCCC1 (centres undefined)	-3.3%	-6.4%	-4.2%	-0.5	2.0%	-0.5%	/
O=S(=O)(c1cccc(C(F)(F)F)c1)N1CCN(S(=O)(=O)c2ccc3c(c2)OCCO3)CC1	/	/	2.7%	-0.9	0.0%	3.4%	2.2
CC(CCc1ccccc1)NC(=O)Cn1ncc2c3ccccc3n(Cc3ccccc3F)c2c1=O (centres undefined)	/	/	-6.9%	/	0.0%	-7.1%	/
CCOc1cc(C2CC(=O)NC(SCC)=C2C#N)ccc1O (centres undefined)	-5.4%	4.5%	-6.9%	-1.6	-13.9%	-5.3%	/
Cc1cccc(C)c1NC(=O)Cn1c(=O)n(Cc2ccc(C(=O)NCc3ccco3)cc2)c(=O)c2sccc21	/	/	-14.8%	/	/	/	/
COc1ccc(CCCNC(=O)C2(C)Cc3c(-c4ccc5c(c4)OCO5)ccnc3O2)cc1 (centres undefined)	/	/	/	0.6	/	?	/
Cn1c(=O)c2[nH]c(-c3ccccc3)nc2n(C)c1=O	0.3%	-8.3%	-6.0%	/	/	/	/
Oc1ccc(-c2nc(-c3ccc(O)c(O)c3)cs2)cc1	3.16µM*	-1.9%	-6.3%	0.5	-2.1%	?	-5.5
Cc1c(NC(=O)/C(C#N)=C/c2cccs2)c(=O)n(-c2ccccc2)n1C	-5.3%	14.5%	-2.6%	0.0	-4.3%	0.5%	/
O=C(NCc1ccc2c(c1)OCO2)c1ccc(NS(=O)(=O)c2ccc3c(c2)OCCO3)cc1	4.47µM*	2.2%	-2.4%	0.2	-6.1%	-4.1%	1.3
Cc1cc2c(s1)c1cnn(Cc3c(F)c(F)cc(F)c3F)c(=O)c1n2C	/	/	/	/	/	/	2.7
O=c1[nH]c(CN2CCN(c3ccc(O)cc3)CC2)nc2scc(-c3ccc(Cl)cc3)c12	2.82µM*	158.1%	-2.4%	-0.1	7.9%	-21.1%	-7.4
Cc1cc2c(s1)c1cnn(Cc3cccc(Cn4ncc5c6sc(C)cc6n(C)c5c4=O)c3F)c(=O)c1n2C	/	/	/	/	/	/	5.7
Cc1cc2c(s1)c1cnn(Cc3c(F)cccc3F)c(=O)c1n2C	/	/	/	/	/	/	7.8
SMILES	PKM2 act	RGS12 GoLoco inh	KAT2A inh	IL2 activator	Vif-APOBEC3F blk	Vif-A3G inh	HeLa tox
CCCCCn1ncc2c3sc(C)cc3n(C)c2c1=O	/	/	/	/	/	/	-13.7
Cc1nc(C(=O)N(C)C)nn1-c1ccc([N+](=O)[O-])cc1	-4.5%	9.6%	-1.4%	1.6	-13.3%	-2.8%	/
c1ccc2[nH]c(CSc3nnc(-c4ccncc4)o3)nc2c1	1.78µM*	7.3%	-3.0%	0.3	/	-2.6%	-0.6
COc1ccccc1NC(=O)CSc1nc(=O)n(CCN(C)C)c2c1CCCC2	/	/	-1.0%	1.2	9.1%	4.4%	/
Cc1cc2c(s1)c1cnn(Cc3cccc(Cl)c3)c(=O)c1n2C	/	/	/	/	/	/	-1.1
Cc1cccc(NS(=O)(=O)c2cc3c(cc2C)NC(=O)CO3)c1	0.708µM*	/	?	-2.6	-10.5%	-4.3%	-15.3
Cn1c2ccsc2c2ncn(Cc3ccccc3F)c(=O)c21	/	/	?	1.7	-4.3%	-1.5%	?
Cc1cc2c(s1)c1cnn(Cc3ccccc3F)c(=O)c1n2C(C)C	/	/	/	/	/	/	-11.5
O=C(NCc1nnc2c(C(F)(F)F)cc(Cl)cn12)c1cccs1	2.82µM*	/	-2.3%	-5.5	-5.7%	2.3%	0.2
CCS(=O)(=O)N1CCN(S(=O)(=O)c2ccccc2[N+](=O)[O-])CC1	?	-8.1%	2.1%	-2.6	-13.3%	2.3%	/
CCc1ccc(CNC(=O)C2Cc3cc(S(=O)(=O)N4CCCCCC4)ccc3N2C(C)=O)cc1 (centres undefined)	/	/	3.4%	/	-4.6%	5.2%	/
COc1cc2cc3c(N)c(C(=O)NCc4ccco4)sc3nc2cc1OC	5.7%	/	-19.1%	0.1	12.9%	-26.8%	/
Cn1c2ccccc2c2nnc(SC3CCOC3=O)nc21 (centres undefined)	14.1µM*	3.3%	-5.0%	-1.8	4.5%	0.4%	1.5
Nc1c(C(=O)Nc2ccc(F)cc2)sc2nc(-c3cccs3)cc(C(F)(F)F)c12	/	/	-5.7%	/	?	?	/
Nc1nnc(SCc2nc3scc(-c4ccccc4)c3c(=O)[nH]2)s1	3.9%	82.8%	2.5%	-0.6	?	?	/
CCOC(=O)N1CCN(c2cc(=O)n(C)c(=O)n2C)CC1	-7.4%	3.5%	-0.1%	-2.0	-1.5%	2.4%	/
C/C=C\C=C/C(=O)Nc1cccc(C2=NOC3(C2)C[C@@H](C(N)=O)N(C(=O)/C=C/C=C\C)C3)c1 (some centres undefined)	1.41µM*	-11.2%	-34.5%	0.6	0.5%	-0.9%	3.7
COc1ccc(C(=O)N/N=C/c2ccc(OC)c(CSc3ccccn3)c2)cc1	-1.2%	8.6%	-6.9%	0.2	3.6%	1.7%	/
